Screening results as filed in PubChem.
PriA SSB inh – inhibitors of Klebsiella pneumoniae PriA binding to SSB C-terminal tail; AlphaScreen SSBct-PriA binding, biotinylated peptide; inhibition, % at 33 µM; 430,000 compounds, 0.6% hits; in the data active = inhibition mostly above about 37%, no sharp cut-off; inactive = mostly below about 20%;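 note: plate controls were negative control peptide for no effect and reference peptide for full effect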
Autofluor counter – counter-screen for toxin protease inhibitors: compound fluorescence. 360,000 compounds, 3.1% hits. AID 624483. compound autofluorescence counterscreen, microsphere flow cytometry; active compounds read high. fluorescence intensity (concentration not given with the values); in the data active = fluorescence intensity above about 16000; inconclusive = no clear call, values can overlap the other calls
BoNT A protease – BoNT A light chain protease inhibition; inhibition, % at 10 µM; 360,000 compounds, 0.17% hits; multiplex microsphere protease substrate cleavage, flow cytometry; note: plate controls were buffer without enzyme for full effect and enzyme alone for no effect
BoNT-F LC inh – BoNT F light chain protease inhibition. Multiplex microsphere protease cleavage assay, flow cytometry. inhibition, % at 10 µM. 360,000 compounds, 0.22% hits; in the data active = inhibition above about 35%, passing the limit was not always enough; inconclusive = no clear call, values can overlap the other calls; note: plate controls were buffer without enzyme for full effect and enzyme alone for no effect
Anthrax LF prot – anthrax lethal factor protease inhibition. 360,000 compounds, 0.12% hits. P15917. AID 588501. multiplex microsphere protease cleavage assay, LF. inhibition, % at 10 µM; note: plate controls were buffer without enzyme for full effect and enzyme alone for no effect
Numbers without * were called inactive; ! = a repeat was not active. A selection: hits, their analogues and other compounds. The true share with any hit is near 3.1%. Cut-off read from the data, not from the text of the source, unless noted: active = inhibition above about 30%; inconclusive = no clear call, values can overlap the other calls; inactive = below that.

Screening Cc1nc(-c2cccs2)sc1-c1ccc(SCC(=O)NCc2ccccc2Cl)nn1 returned PriA SSB inh -12.0.
Screening Cc1ccc(N2C(=O)C3C(C2=O)C2C=CC3C23CC3)cc1 (stereo not given) returned PriA SSB inh -12.6, Autofluor counter 19890*, BoNT A protease inconclusive, BoNT-F LC inh -0.2 and Anthrax LF prot -2.7.
Screening O=C(CSc1ncnc2c1oc1ccccc12)Nc1ccc2c(c1)OCCO2 returned PriA SSB inh 1.5, Autofluor counter 17420*, BoNT A protease -3.6, BoNT-F LC inh -4.5 and Anthrax LF prot -2.4.
`Nc1nnc(C(=O)c2ccccc2N)s1` gave PriA SSB inh 10.0, Autofluor counter 21252*, BoNT A protease -1.7, BoNT-F LC inh -3.1 and Anthrax LF prot -0.5.
Screening CCOC(=O)c1[nH]c(C)c(C(=O)N2CCN(c3cccc(Cl)c3)CC2)c1C returned PriA SSB inh 3.5, Autofluor counter 19964*, BoNT A protease 2.1, BoNT-F LC inh 1.4 and Anthrax LF prot 0.1.
Cc1cc(C(=O)Nc2ccccn2)cs1 was read as PriA SSB inh -12.7, Autofluor counter 22600*, BoNT A protease 0.1, BoNT-F LC inh 0.4 and Anthrax LF prot -2.3.
Screening CCOC(=O)Cn1c(S(=O)(=O)Cc2cccc(F)c2)nc(-c2ccccc2)c1-c1ccccc1 returned PriA SSB inh -8.4, Autofluor counter 7957, BoNT A protease -0.4, BoNT-F LC inh -1.7 and Anthrax LF prot -5.0.
For Cc1ccc(OCCCNC2CCCC2)cc1 the results were PriA SSB inh -7.1, Autofluor counter 2246, BoNT A protease 0.4, BoNT-F LC inh -0.8 and Anthrax LF prot 0.4.
Screening Cc1cccc(C)c1N1CC(C(=O)O)CC1=O (stereo not given) returned PriA SSB inh -7.0.
O=S(=O)(c1ccc2c(c1)OCCO2)N1CC(n2cc(-c3ccccc3)nn2)C1 was read as PriA SSB inh -3.0.
For COc1ccccc1-c1nc(C#N)c(N2CCCCCC2)o1 the results were PriA SSB inh 34.3, Autofluor counter inconclusive, BoNT A protease 0.5, BoNT-F LC inh -6.3 and Anthrax LF prot -17.8.
COc1ccc(Nc2cc(C)nc(NCCN)n2)cc1 was read as PriA SSB inh 3.0.
`O=C(NCCCCNC(=O)c1ccc(Br)s1)c1ccc(Br)s1` gave PriA SSB inh -8.3, Autofluor counter 20047*, BoNT A protease inconclusive, BoNT-F LC inh -1.3 and Anthrax LF prot 0.2.
CCCn1c(CN(C)Cc2ccccc2)nc2c1c(=O)n(C)c(=O)n2C was read as PriA SSB inh -8.3, Autofluor counter 4573, BoNT A protease -0.7, BoNT-F LC inh -21.4 and Anthrax LF prot -1.2.
O=C(Nc1cccc(-c2nn[nH]n2)c1)c1ccc(Br)s1 was read as PriA SSB inh 115.6*, Autofluor counter 4920, BoNT A protease -2.9, BoNT-F LC inh -3.3 and Anthrax LF prot -1.6.
`Cc1nnc(SCc2cccc(CSc3nnc(C)s3)c2)s1` gave PriA SSB inh -4.6, Autofluor counter 3886, BoNT A protease 0.3, BoNT-F LC inh 2.9 and Anthrax LF prot 1.6.
O=C1c2cccc3c([N+](=O)[O-])ccc(c23)C(=O)N1c1nccs1 was read as PriA SSB inh 3.0, Autofluor counter 23502*, BoNT A protease 0.3, BoNT-F LC inh -0.8 and Anthrax LF prot -1.6.
Screening c1ccc2c(c1)OCC(c1nn3c(Cn4nnc5ccccc54)nnc3s1)O2 (stereo not given) returned PriA SSB inh 2.4, Autofluor counter 16268*, BoNT A protease inconclusive, BoNT-F LC inh 1.2 and Anthrax LF prot 1.7.
COc1ccc2nc(-c3ccc(C)c(NC(=O)c4c(OC)cccc4OC)c3)cn2n1 was read as PriA SSB inh -22.0.
Cc1ccc(Nc2nc3ccccc3nc2NS(=O)(=O)c2ccc([N+](=O)[O-])cc2)cc1 was read as PriA SSB inh 7.0.
O=C(NCc1ccccc1)C1(c2ccccc2)CCN(S(=O)(=O)c2ccccc2)CC1 was read as PriA SSB inh -9.7, Autofluor counter 16987*, BoNT A protease -1.3, BoNT-F LC inh -1.9 and Anthrax LF prot -1.9.
For Cn1ccc2c(-c3cccc(C=O)c3)cc3c(c21)C1CCC3C1 (stereo not given) the results were Autofluor counter 4170, BoNT A protease 1.2, BoNT-F LC inh 0.8 and Anthrax LF prot -7.0.
`CCC(=O)NC(c1ccc([N+](=O)[O-])cc1)c1c(O)ccc2ccccc12` (stereo not given) gave PriA SSB inh -1.7, Autofluor counter 24260*, BoNT A protease inconclusive, BoNT-F LC inh -5.3 and Anthrax LF prot -2.9.
`O=C(NCCc1csc(-n2cccn2)n1)c1ccc(Cn2ccnc2)cc1` gave PriA SSB inh -3.0.
Screening Cc1c(Cl)cccc1N1C(=O)C2ON(c3ccccc3)C(c3cccnc3)C2C1=O (stereo not given) returned PriA SSB inh -7.2, Autofluor counter 21730*, BoNT A protease -0.2, BoNT-F LC inh -2.2 and Anthrax LF prot 1.9.
COc1ccc(/C=C(/C#N)C(=O)NC2CCCCC2)cc1Br was read as PriA SSB inh 1.2, Autofluor counter 3886, BoNT A protease 0.9, BoNT-F LC inh 35.8* and Anthrax LF prot 0.6.
`N#Cc1ccccc1NC(=O)c1ccccc1OCC(=O)Nc1ccc2c(c1)oc1ccccc12` gave PriA SSB inh -7.6, Autofluor counter 11270, BoNT A protease -0.3, BoNT-F LC inh -0.5 and Anthrax LF prot -0.8.
For Cc1cc2ncc3c(n2n1)CCN(C(=O)C1CCN(S(C)(=O)=O)CC1)C3 the results were PriA SSB inh -1.0.
Oc1ccc(C(=S)N2CCCCC2)cc1Cl was read as PriA SSB inh -7.9, Autofluor counter 24104*, BoNT A protease -1.6, BoNT-F LC inh -5.8 and Anthrax LF prot -1.9.
O=C(c1nsc(Cl)c1Cl)N1CCCCC1 was read as PriA SSB inh -16.1, Autofluor counter 20635*, BoNT A protease 0.3, BoNT-F LC inh -0.2 and Anthrax LF prot -0.6.
Screening CCN(Cc1ccccc1)S(=O)(=O)c1ccc(C(=O)N(CCCN(C)C)c2nc3ccc(F)cc3s2)cc1 returned PriA SSB inh 37.0*!, Autofluor counter 6567, BoNT A protease -3.1, BoNT-F LC inh -8.1 and Anthrax LF prot -3.7.
Screening O=C(Nc1cccnc1)Nc1ccc(F)c(Cl)c1 returned PriA SSB inh -14.1, Autofluor counter 23140*, BoNT A protease inconclusive, BoNT-F LC inh 0.4 and Anthrax LF prot -0.6.
`COC(=O)c1cccc(NC(=O)c2nn(C(C)C)c(=O)c3ccccc23)c1` gave PriA SSB inh -12.8, Autofluor counter 17352*, BoNT A protease inconclusive, BoNT-F LC inh -3.5 and Anthrax LF prot -0.9.
`CC(C)(C)OC(=O)NCCc1nnc(SCC(=O)Nc2ccc(Br)cc2)o1` gave PriA SSB inh -1.2, Autofluor counter 3688, BoNT A protease -0.9, BoNT-F LC inh inconclusive and Anthrax LF prot -9.7.
`Cc1c(NC(=O)/C(=C/c2cccs2)NC(=O)c2ccccc2)c(=O)n(-c2ccccc2)n1C` gave PriA SSB inh -2.6, Autofluor counter 4356, BoNT A protease 0.5, BoNT-F LC inh -2.3 and Anthrax LF prot 3.0.
N#Cc1cc2c([nH]c1=O)CCN(C(=O)c1cccc(OCc3ccccc3)c1)C2 was read as PriA SSB inh -19.0.
`CN(C)C(Cc1ccccc1)C(=O)c1ccc(-c2ccccc2)cc1` (stereo not given) gave PriA SSB inh -8.8, Autofluor counter 16369*, BoNT A protease inconclusive, BoNT-F LC inh -6.2 and Anthrax LF prot -2.4.
`O=C(Nc1cccc2[nH]ncc12)c1ccc(F)cc1` gave PriA SSB inh -16.7, Autofluor counter 22322*, BoNT A protease inconclusive, BoNT-F LC inh 2.2 and Anthrax LF prot -5.0.
